# Assay outcomes: PubChem, National Center for Advancing Translational Sciences (NCATS)
# Pf Dd2 growth: inhibitors of Plasmodium falciparum Dd2 growth | P. falciparum Dd2 growth, SYBR Green, 72 h | Potency, µM (doses to about 28.9 µM), usual class: inhibitors | 4.3% of 120,000 active; active = well fitted inhibition curve with a large enough effect; note: nearly all actives have a fitted effect of over 65% in size
#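 Readout: SYBR Green fluorescence, 485 nm excitation, 535 nm emission, after ~16 h lysis at 37C. Before that, Dd2-infected red cells (2.5% hematocrit) grew 72 h with compound, 29 uM top final concentration.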
# Hits are given with their value; 0 = inactive; [ ] = dose if it differs, or a comment. The sample as a whole holds a higher share of hits than the screen did.
SMILES,Pf Dd2 growth
CCOC(=O)N1CCc2c(sc3c2c(=O)n(CCc2ccccc2)c(=O)n3CC(=O)Nc2cccc(C)c2)C1,0
COc1ccccc1-c1nc(C2CC(=O)N(C3CCCCC3)C2)no1 (stereo not given),0
CN1CCC(N2CCC(O)(c3csc(CN4CCc5ccccc5C4)n3)CC2)CC1,0
Cc1cc(C(=O)N2CCc3nnc([C@@H]4C[C@@H](O)CN4C)n3CC2)n(C)n1,0
CCOC(=O)c1sc(NC(=O)C2CC(=O)N(c3n[nH]c4ccccc34)C2)nc1C (stereo not given),0
CN(Cc1ccccc1)C(=O)c1ccc2c(c1)NC(C)(COc1cccnc1)CO2 (stereo not given),0
CC(CCc1ccccc1)NC(=O)c1ccc(Cn2ccn3nc4c(c3c2=O)CCCC4)cc1 (stereo not given),8.91µM
CC1CCN(c2nc3c(S(=O)(=O)c4ccccc4)nnn3c3ccc(Cl)cc23)CC1,1.12µM
O=C(O)c1cn2ccnc(-c3ccc(F)cc3)c2n1,0
O=C(Cn1cccc1-c1nc(-c2ccccc2)no1)Nc1ccccc1Cl,0
COc1ccc2c(c1)-c1nc(NC(=O)c3cc(Cl)ccc3OC)sc1CC2,0
COc1ccc(C(=O)N2CCC3(CC2)C(=NC2CCCCC2)NC(=O)N3c2cc(F)cc(F)c2)cc1,0
Cc1cccc(CN2CCNc3cc(Nc4cccnc4)ncc3C2)c1,5.6µM
COCCC(=O)N[C@@H]1CN(Cc2ccccn2)C[C@H]1CN(C)C,0
Cc1cc(NC(=O)CSc2nc3c([nH]c4ccccc43)c(=O)n2-c2ccc(Cl)cc2)no1,0
Cc1ccccc1CN1CCC(CNc2ncnc3onc(-c4ccc(F)cc4)c23)CC1,3.98µM
CC1(C)C(=O)N(Cc2ccccc2)[C@H]2CN(Cc3cccc(C(=O)O)c3)C[C@H]2[S+]1(=O)[O-],0
COCCN1C(=O)c2cccn2CC1CNS(=O)(=O)c1ccccc1 (stereo not given),0
Cn1c(=O)c(C(=O)NC2CCOC3(CCOCC3)C2)nc2ccccc21 (stereo not given),0
N#Cc1ccc(CN2CCC3(CC2)CC(=O)c2ccccc2O3)cc1,0
Cc1ccc2c(CC(=O)N3CCOc4ccc(CN5CCOCC5)cc4C3)cc(=O)oc2c1,0
CCOc1ccccc1CN1CCC2(CCN(C(=O)c3cccc(OC)c3)CC2)Oc2ccccc21,0
COc1ccc(NC(=O)O[C@@H]2C=C[C@H](c3c(C)nn(-c4ccccc4C)c3C)C2)cc1,0
CNC(=O)[C@@H]1C[C@H](n2cc(C(C)(C)NC(=O)c3cc(F)ccc3C)nn2)CN1,0
Cn1c(C(=O)N2CCC(C(=O)NCCc3ccc(S(N)(=O)=O)cc3)CC2)cc2sccc21,0
SMILES,Pf Dd2 growth
CCc1noc(CC2CCOC3(CCN(S(=O)(=O)c4ccc(F)c(F)c4)CC3)C2)n1 (stereo not given),0
O=C(O)CCC(=O)N[C@H]1CO[C@H]2[C@@H]1OC[C@@H]2n1nnnc1Oc1ccc2c(c1)OCO2,0
CC(C)NC(=O)C1CCN(C(=O)N2CC3CC(C2)[C@H]2CCCC(=O)N2C3)CC1 (stereo not given in full),0
N#Cc1ccc(CN2CC3(Cc4ccccc4NC3=O)C2)cc1,0
CCc1cccc(NC(=O)Cn2c(Nc3cc(C)cc(C)c3)nc(C)cc2=O)c1,0
CCCS(=O)(=O)N1CC[C@H](c2nc(C)no2)[C@H](NC(=O)C2CC2)C1,0[5.79 µM]
CCCCOc1ccc(C2C(C(=O)Nc3ccccc3OC)=C(C)Nc3nnnn32)cc1OC (stereo not given),0
O=c1[nH]c(C2CCN(Cc3ccccc3)CC2)nn1Cc1ccccc1,0
O=C(CCc1ccnc(N2CCCC2)c1)NCc1ccc(F)c(Cl)c1,3.2µM
c1ccc(-c2ccc3ncc(Nc4ccc5c(c4)OCCO5)n3n2)cc1,0
Cc1ccc(CN2C(=O)COC[C@H]2C(=O)N2CCN(c3ccccc3F)CC2)cc1,0
Cc1nc2c(c(-c3ccc(Cl)cc3)n1)CN([S+](=O)([O-])c1ccsc1)CC2,0
Clc1ccccc1CNc1nc2ccccc2c2nc(-c3ccccc3)nn12,0
O=C(c1c[nH]c2ccccc12)N1CCC2(CNS(=O)(=O)c3cccnc3O2)C1 (stereo not given),0
CCOC(=O)c1cc(-c2ccc(C)cc2)n(CCC(=O)NCc2ccccc2)c1C,8.9µM
COc1cccc(C(=O)N2CCC3(CC2)N=C(c2ccc(Br)cc2)NO3)c1,7.9µM
O=C(c1c(F)cccc1F)N1CCC(n2cc(-c3nc(-c4ccccc4)no3)nn2)CC1,0
CCOc1ccc(NS(=O)(=O)c2cc(Br)cc3c2N(C(=O)C2CC2)CC3)cc1,0
CCCC(=O)Nc1cc(C)c(O)c(-c2nc3ncccc3o2)c1,0
O=C(NCc1cc(F)ccc1F)C1CN(S(=O)(=O)c2cccnc2)CC12CCCCC2 (stereo not given),2.8µM
CCOc1ccccc1CN1C(=O)C2(CCOCC2)CC1c1nnnn1C(C)(C)C (stereo not given),0
Cc1noc(C)c1-c1cc2cc(C(C)C)oc2c(-c2c(C)noc2C)n1,0
CCc1nc2c(c(-c3ccc(Cl)cc3)n1)CN(Cc1cccc3ccccc13)CC2,0
CCn1cc(C(=O)NCc2ccccc2Cl)c(=O)c2cc(S(=O)(=O)N3CCc4ccccc4C3)ccc21,10µM
O=C(NC1CCCC1)N1CCC2(CC1)CC(N(Cc1ccc(F)cc1)C1CC1)CCO2 (stereo not given),4.5µM
COCCn1cnc2ccc(OCC3CC3)nc2c1=O,0
